Source: the supplement of paper PMC9694430
Values joined by “and” are separate entries in the source; they are usually repeats but may differ in a detail not shown here. Equal values may be shown once. Where a name gives a salt, the structure may show the parent alone.

Tests used:
Experiment in all cases: thermal shift delta Tm vs DMSO control; higher = stronger stabilization (binding)
Details in all cases: 12.5 µM; protein concentration 2 µM
LOC_OS02G45750-cb003 = test system: LOC_OS02G45750-cb003
How it was run: (§1)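 Compounds dissolved in DMSO were added to purified rice kinase domain constructs, which had been expressed in E. coli, for differential scanning fluorimetry. Each well held 19.5 μl of 2 μM kinase in 100 mM potassium phosphate pH 7.5, 150 mM NaCl, 10% glycerol and 5 × SYPRO Orange. Fluorescence was followed from 25°C to 95°C at a rate of 0.05°C/s. Shifts in Boltzmann-fitted melting temperature are triplicate means relative to DMSO-only protein.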

LOC_OS02G54510-cb004 = test system: LOC_OS02G54510-cb004
How it was run: as §1

LOC_OS03G04050-cb001 = test system: LOC_OS03G04050-cb001
How it was run: as §1

LOC_OS03G12390-cb001 = test system: LOC_OS03G12390-cb001
How it was run: as §1

LOC_OS03G27990-cb004 = test system: LOC_OS03G27990-cb004
How it was run: as §1

LOC_OS03G50450-cb001 = test system: LOC_OS03G50450-cb001
How it was run: as §1

LOC_OS03G50810-cb003 = test system: LOC_OS03G50810-cb003
How it was run: as §1

LOC_OS04G35114-cb001 = test system: LOC_OS04G35114-cb001
How it was run: as §1

LOC_OS04G38480-cb003 = test system: T1, LOC_OS04G38480-cb003
T1 sequence (whole entry): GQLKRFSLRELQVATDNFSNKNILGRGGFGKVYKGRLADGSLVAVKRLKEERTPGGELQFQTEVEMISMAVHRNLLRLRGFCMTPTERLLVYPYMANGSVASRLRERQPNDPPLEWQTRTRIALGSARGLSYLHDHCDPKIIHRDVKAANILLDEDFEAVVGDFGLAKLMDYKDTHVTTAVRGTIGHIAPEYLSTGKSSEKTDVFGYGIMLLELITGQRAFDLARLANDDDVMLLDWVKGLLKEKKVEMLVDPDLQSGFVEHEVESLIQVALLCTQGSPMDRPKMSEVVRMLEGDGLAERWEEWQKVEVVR
How it was run: as §1

LOC_OS04G41100-cb001 = test system: T2, LOC_OS04G41100-cb001
T2 sequence (whole entry): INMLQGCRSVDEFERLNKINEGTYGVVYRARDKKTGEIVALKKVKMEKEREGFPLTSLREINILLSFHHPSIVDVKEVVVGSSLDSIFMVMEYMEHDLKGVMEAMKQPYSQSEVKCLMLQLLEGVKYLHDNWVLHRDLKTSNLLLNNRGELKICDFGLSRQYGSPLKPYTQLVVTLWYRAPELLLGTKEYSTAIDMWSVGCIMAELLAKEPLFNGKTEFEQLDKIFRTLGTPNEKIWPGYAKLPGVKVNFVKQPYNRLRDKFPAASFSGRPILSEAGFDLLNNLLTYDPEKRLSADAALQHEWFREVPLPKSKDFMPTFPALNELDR
How it was run: as §1

SMILES | thermal shift delta Tm (LOC_OS02G45750-cb003) | thermal shift delta Tm (LOC_OS02G54510-cb004) | thermal shift delta Tm (LOC_OS03G04050-cb001) | thermal shift delta Tm (LOC_OS03G12390-cb001) | thermal shift delta Tm (LOC_OS03G27990-cb004) | thermal shift delta Tm (LOC_OS03G50450-cb001) | thermal shift delta Tm (LOC_OS03G50810-cb003) | thermal shift delta Tm (LOC_OS04G35114-cb001) | thermal shift delta Tm (LOC_OS04G38480-cb003) | thermal shift delta Tm (LOC_OS04G41100-cb001)
C=CC(=O)Nc1cccc(C)c1Nc1ncc2cc(-c3c(Cl)c(OC)cc(OC)c3Cl)ccc2n1 | 1.09 °C | 0.44 °C | 0.49 °C | -0.06 °C | 0.28 °C | 0.23 °C | 0.27 °C | 0.49 °C | 2.08 °C | 0.27 °C
Cc1cc(O)c2c(c1)C(=O)c1cccc(O)c1C2=O [Chrysophanic Acid] | 0.14 °C | -1.28 °C | -0.08 °C | -1.54 °C | 0.02 °C | 0.03 °C | -0.82 °C | 0.09 °C | -1.19 °C | 0.06 °C
Cc1cc(F)c(Nc2ncnc3cc(OCc4ccccc4)ccc23)cc1O | 0.78 °C | 0.36 °C | 0.9 °C | 0.2 °C | 0.83 °C | 1.28 °C | 0.71 °C | 1.12 °C | 1.35 °C | -0.11 °C
COCC(=O)NC/C=C/c1ccc2ncnc(Nc3ccc(Oc4ccc(C)nc4)c(C)c3)c2c1 | 0.33 °C | -0.01 °C | 0.28 °C | -0.25 °C | -0.01 °C | -0.22 °C | -0.16 °C | 1.94 °C | 0.14 °C | 0.5 °C
CNC(=O)c1ccccc1Sc1ccc2c(/C=C/c3ccccn3)n[nH]c2c1 [Axitinib] | 4.92 °C | 0.12 °C | 0.3 °C | 0.31 °C | 0.01 °C | 0.21 °C | 0.35 °C | 2.98 °C | 0.63 °C | 0.65 °C
CNCc1ccc(-c2cc(-c3nc(-c4ccc(S(=O)(=O)C(C)C)cc4)cnc3N)on2)cc1 | 2.46 °C | 0.28 °C | 0.32 °C | 0.54 °C | 0.33 °C | 0.34 °C | 0.97 °C | 4.33 °C | 1 °C | 0.22 °C
C=CC(=O)Nc1cc(Nc2nccc(-c3cn(C)c4ccccc34)n2)c(OC)cc1N(C)CCN(C)C [Osimertinib (AZD9291)] | 1.63 °C | 0.52 °C | 0.78 °C | 4.71 °C | 0.93 °C | 0.74 °C | 2.65 °C | 6.25 °C | 2.86 °C | 0.51 °C
CN(C)Cc1cccc(N=C(c2ccccc2)c2c(O)[nH]c3cc(C(=O)N(C)C)ccc23)c1 | 4.33 °C | 0.4 °C | 0.44 °C | 0.66 °C | 1.19 °C | 0.55 °C | 2.45 °C | 5.85 °C | 0.55 °C | 0.45 °C
COc1cc(OC)c(/C=C/S(=O)(=O)Cc2ccc(OC)c(NCC(=O)O)c2)c(OC)c1 | 0.52 °C | 0.14 °C | 0.35 °C | 0.36 °C | 0.04 °C | 0.44 °C | 0.25 °C | 0.47 °C | 1.33 °C | 0.67 °C
OCCn1cc(-c2ccc3c(c2)CC/C3=N\O)c(-c2ccncc2)n1 | 0.34 °C | 0.15 °C | 0.48 °C | 0.53 °C | 0 °C | 0.31 °C | 0.5 °C | 0.11 °C | 0.49 °C | 0.67 °C
Nc1nccc(Oc2ccc3c(C(=O)Nc4cccc(C(F)(F)F)c4)cccc3c2)n1 | -1.33 °C | 0.78 °C | 0.37 °C | -0.16 °C | 0.11 °C | -0.18 °C | 0.17 °C | 0.62 °C | 1.77 °C | 0.51 °C
COCCNCc1ccc(-c2cc3nccc(Oc4ccc(NC(=O)C5(C(=O)Nc6ccc(F)cc6)CC5)cc4F)c3s2)nc1 [Sitravatinib (MGCD516)] | 6.42 °C | 1.08 °C | 0.75 °C | 0.75 °C | 1.06 °C | 0.57 °C | 3.13 °C | 6.52 °C | 3.71 °C | 3.13 °C
O=C(Nc1cnn2ccc(N3CCC[C@@H]3c3cc(F)ccc3F)nc12)N1CC[C@H](O)C1 [Larotrectinib (LOXO-101) sulfate] | 1.75 °C | 0.37 °C | 0.11 °C | -0.11 °C | 0.01 °C | 0.17 °C | 0.5 °C | 1.91 °C | 1.2 °C | 0.27 °C
Cc1c(NC(=O)c2ccc(C(C)(C)C)cc2)cccc1-c1cn(C)c(=O)c(Nc2ccc(C(=O)N3CCOCC3)cc2)n1 | 1.07 °C | 0.28 °C | 0.82 °C | 1.85 °C | 0.51 °C | 0.69 °C | 0.7 °C | 0.72 °C | 0.87 °C | 0.43 °C
COc1cc(N2CCN(C)CC2)ccc1Nc1nccc(-c2cn(C)c3cnccc23)n1 | 2.73 °C | 0.02 °C | 0.3 °C | 9.57 °C | 0.05 °C | -0.05 °C | 1.79 °C | 4.35 °C | 1.32 °C | 0.51 °C
Cn1cnc(N)c2ncnc1-2 [3-Methyladenine (3-MA)] | 0.36 °C | 0.39 °C | 0.47 °C | -0.25 °C | 0.15 °C | 0.39 °C | 0.4 °C | 0.91 °C | 1.15 °C | 0.12 °C
Cc1cnc(-c2cnc(NCCNc3ccc(C#N)cn3)nc2-c2ccc(Cl)cc2Cl)[nH]1 | 1.15 °C and 1.22 °C | 0.15 °C and -0.03 °C | 0.11 °C and 0.6 °C | 0.22 °C and 0.78 °C | 0.17 °C and 0.28 °C | -0.06 °C and 0.47 °C | 0.98 °C and 1.26 °C | 0.11 °C and 0.59 °C | 0.39 °C and 1.23 °C | 0.54 °C and 0.66 °C
COCCOc1ccc2c(c1)ncn2-c1ccc2cccc(N3CCC(N)CC3)c2n1 | 16.5 °C | 0.43 °C | 0.25 °C | 1.73 °C | 6.71 °C | 0.27 °C | 8.81 °C | 10 °C | 2.9 °C | 0.51 °C
Cc1c[nH]c2nc(Nc3ccc(N4CCN(C)CC4)c(F)c3)nc(-c3cccc(CC#N)c3)c12 | 11.6 °C | 3.94 °C | 0.91 °C | 13 °C | 8.79 °C | 8.2 °C | 9.84 °C | 12.4 °C | 6.06 °C | 1.61 °C
